Pol eta inh: inhibitors of human DNA polymerase eta. Q9Y253. Potency, µM (doses to about 114 µM), hits mostly inhibitors. 1.2% of 390,000 active. recombinant Pol eta, fluorescent DNA replication assay
Target sequence (Q9Y253 whole entry, looked up): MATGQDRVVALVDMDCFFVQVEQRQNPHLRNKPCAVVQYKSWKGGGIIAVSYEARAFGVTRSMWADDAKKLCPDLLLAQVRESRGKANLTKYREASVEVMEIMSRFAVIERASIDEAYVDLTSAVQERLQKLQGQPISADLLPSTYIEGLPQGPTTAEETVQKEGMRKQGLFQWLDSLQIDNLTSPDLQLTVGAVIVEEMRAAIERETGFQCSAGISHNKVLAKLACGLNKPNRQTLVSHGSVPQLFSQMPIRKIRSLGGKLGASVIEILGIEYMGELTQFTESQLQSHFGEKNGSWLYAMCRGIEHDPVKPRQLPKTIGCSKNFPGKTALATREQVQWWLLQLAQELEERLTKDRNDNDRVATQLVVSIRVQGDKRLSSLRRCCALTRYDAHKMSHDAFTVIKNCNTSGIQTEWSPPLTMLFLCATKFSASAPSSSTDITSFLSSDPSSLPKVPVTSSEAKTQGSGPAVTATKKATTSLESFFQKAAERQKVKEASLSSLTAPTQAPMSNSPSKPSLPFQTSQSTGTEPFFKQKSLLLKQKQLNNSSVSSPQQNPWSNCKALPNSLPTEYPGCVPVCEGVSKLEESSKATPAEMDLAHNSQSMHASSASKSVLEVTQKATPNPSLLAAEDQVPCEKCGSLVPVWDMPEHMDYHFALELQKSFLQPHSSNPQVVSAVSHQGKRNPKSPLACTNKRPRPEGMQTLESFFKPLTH
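Pol eta at 10 nM preincubated with compounds 15 min at room temperature; reaction started with fluorescent substrate (50 nM final) and read kinetically at 0 and 10 min.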
POLI inh: blocks human DNA polymerase iota activity; Q9UNA4; Pol iota fluorescent replication assay, 10 min; Potency, µM (top dose mostly 115 µM), most hits filed as inhibitors; 1% of 390,000 active; AID 588590
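Fluorescent replication assay read twice, at 0 min and 10 min after adding 50 nM (final) substrate. Enzyme (10 nM) and compounds were first incubated 15 min at room temperature; enzyme-free buffer wells were negative controls.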
PI5P4K alpha inh: PI5P4K alpha (human) kinase inhibition; P48426; PI5P4Kalpha enzyme, ADP-Glo luminescence, 60 min; active compounds read low; max response, %; 1.2% of 330,000 active; AID 652105; active means max response of -50% or lower; inconclusive means between -30% and -50%; inactive means -30% or higher; further: value at the top dose of about 77 µM
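Reactions run in 0.038 M HEPES pH 7.4, 0.28 mM EGTA, 0.1% CHAPS and 5% DMSO, with PI5P4Kalpha, substrate, compound and 5 microM ATP final, one hour at room temperature. Readout is ADP-Glo luminescence.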
POLB inh: blocks human DNA polymerase beta activity | Pol beta primer extension/strand displacement, fluorescence kinetic | Potency, µM (series often up to 114 µM), most hits filed as inhibitors | 1.3% of 340,000 active
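Homogeneous kinetic assay of primer extension and strand displacement by 10 nM Pol beta, preincubated 15 min at room temperature with compound before 50 nM substrate (final) was added. Read at 0 and 10 min; four-parameter Hill fit.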
Pol kappa inh: blocks human DNA polymerase kappa activity; Q9UBT6; purified Pol kappa, fluorescent DNA synthesis assay, 10 min; Potency, µM (series often up to 107 µM), most hits filed as inhibitors; 0.53% of 400,000 active; AID 588579
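Pol kappa 10 nM + cpd, 15 min RT; start w/ substrate 50 nM final; fluorescence kinetic read, 0 and 10 min. Neg ctrl: buffer, no enzyme.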
PI4K2A inh: inhibitors of human PI4K2A | 0.13% of 420,000 active | purified PI4K2A, ADP-Glo luminescence, 1 h; active compounds read low | activity change, negative = inhibition, % at 76.9 µM; in the data active means activity change below about -50%; inconclusive means mostly about -30% to -49%
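Compounds are screened against recombinant PI4K2A using PI as substrate and ATP, the latter dispensed at 300 microM. Reactions run one hour at ambient temperature before ADP-Glo detection; full inhibition defined by wells lacking enzyme.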
A number is an active result; - = inactive; ? = inconclusive; . = no result shown; ! = a repeat was not active. Hits are enriched below; roughly 2.8% of the tested compounds scored in any of these assays. Unless noted, the call rests on the fitted dose curve; in most records, active means well fitted inhibition curve with a large enough effect; inconclusive means small, poorly fitted or top-dose-only effect, or another doubt; inactive means no such curve, though single readings can be large or run the other way.

SMILES	Pol eta inh	POLI inh	PI5P4K alpha inh	POLB inh	Pol kappa inh	PI4K2A inh
CCCCCCCCN1CN2Cc3cc(OC)ccc3C2CS1(=O)=O (stereo not drawn)	.	.	.	.	.	-
CC1=C(c2ccc(F)cc2)S(=O)(=O)N=C1N1CCC(C(=O)NCCc2ccco2)CC1	.	-	.	25.1µM	-	-
O=C(CCC1N=C2c3ccccc3N=C(SCc3ccc(Cl)cc3)N2C1=O)NCCc1ccccc1 (stereo not drawn)	-	89µM	.	-	-	-
O=C(O)c1cccc2c1Cc1cc(Cl)ccc1-2	-	-	-	.	-	-
COc1ccc2nc(C)cc(N/N=C/c3ccc(F)cc3)c2c1	-	-	-	-	-	-
COc1cc2cc(CN(Cc3nnnn3Cc3ccco3)C3CCCCC3)c(=O)[nH]c2cc1OC	?	?	-	44.7µM	?	-
CCOC(=O)CSc1ccc(-c2nc3cc(C)c(C)cc3[nH]2)cn1	-	-	.	-	-	-
CCc1ccc(NC2=CC(=O)C(=O)c3ccccc32)cc1	50.1µM	?	-	.	-	?
CCCCN(C(=O)CSc1nnc(Nc2ccc(C)c(C)c2)s1)c1c(N)n(Cc2ccccc2)c(=O)[nH]c1=O	-	-	-69.3	-	-	-
CC1=NN(c2ccccc2)C(=O)/C1=C/C=C/c1ccc(N(C)C)cc1	-	-	-	-	-	-
Cc1ccc2nc(NC(=O)c3ccc(N4C(=O)CCC4=O)cc3)sc2c1	-	-	-54	-	-	-
COC/C=C/C1=CC2=CC(=O)C(C)(OC(=O)c3cnc4ccccc4n3)C(=O)C2=CN1Cc1ccc(OC)cc1 (stereo not drawn)	28µM	?	-	40µM	?	?
COc1ccc(C)cc1NC(=O)C1CCN(S(=O)(=O)c2ccc3c(c2)CCCN3C(C)=O)CC1	-	-	.	-	-	-
Cc1cc(C)n2c(NC3CCCC3)c(-c3ccc(F)cc3)nc2n1	.	.	-	.	.	-
N#CC1(c2ccc(F)cc2)CCC(=O)CC1	.	.	.	.	.	-
CCN(C(=O)COC(=O)/C(C#N)=C/c1ccc(N(C)C)cc1)C1CCS(=O)(=O)C1 (stereo not drawn)	-	56.2µM	-	.	?	-
N#CC1=C(c2ccc(-c3ccccc3)cc2)COC1=O	89.1µM	?	?	?	-	-
O=C1c2cccc3cccc(c23)C(=O)N1c1nccs1	-	-	.	-	-	-
N#Cc1c(-c2ccccc2)[nH]c(=O)[nH]c1=O	-	-	-92	-	-	-
Cn1c(SCC(=O)NCc2ccco2)nnc1-c1ccc(NC(=O)c2ccccc2)cc1	.	-	.	.	-	.
O=C(C[n+]1csc2ccccc21)c1ccccc1	.	-	.	.	-	.
O=C1C=C(Nc2ccccc2)C(=O)c2ccccc21	-	-	-	-	-	-
CCCc1ccc(C(=O)O/N=C(\N)c2ccccn2)cc1	-	-	-65	-	-	-85
Cc1cc(C(=O)NNS(=O)(=O)c2cc(C(=O)O)ccc2Cl)c(C)n1-c1ccccc1	22µM	?	-	.	?	-
O=c1cc(-c2ccccc2O)oc2c(O)c(O)ccc12	.	.	.	.	0.891µM	.
SMILES	Pol eta inh	POLI inh	PI5P4K alpha inh	POLB inh	Pol kappa inh	PI4K2A inh
Oc1c(Br)cc(Br)cc1/C=N/c1nccs1	?	?	-55	.	-	-
Cc1cc(C(=O)CSc2nn3c(=O)c(C(C)(C)C)nnc3s2)c(C)n1C1CC1	-	79µM	-	-	-	-
O=C(CSc1nnc(-c2ccccn2)n1Cc1ccco1)Nc1ccc(Oc2ccccc2)cc1	.	.	.	.	.	-
C=CCN1[C@H](C#N)[C@@H](c2ccc(C#Cc3cccnc3)cc2)[C@H]1CO	.	.	.	.	.	-
Cc1ccc(S(=O)(=O)NN=CC=CC=NNS(=O)(=O)c2ccc(C)cc2)cc1	-	.	-61	.	.	-
COc1ccc(-c2c(C3C4C=CCCC4(C)C(=O)N3Cc3ccccc3)ccc3ccccc23)cc1 (stereo not drawn)	.	-	.	.	-	.
Cc1nn(Cc2ccc(C(=O)Nc3ccc(C(=O)OC(C)C)cc3)o2)c(C)c1Cl	-	?	.	45µM	-	-
O=C(N/N=C/c1cccc(O)c1)c1ccc(NC(=O)C2CCCCC2)cc1	-	?	-	32µM	-	-
COC1=CC(=O)c2nc(Cl)ccc2C1=O	.	.	-	.	.	-57.7
CC1(C)CC(=O)c2c(O)cc(O)cc2O1	-	-	.	-	-	-
Cc1cc2cc3c(cc2nc1SCC(=O)N1CCN(C(=O)c2ccco2)CC1)OCO3	-	71µM	.	?	-	-
O=C1CC(c2ccccc2)Cc2[nH]c(=O)c(C(=O)O)cc21 (stereo not drawn)	.	-	.	.	-	.
O=C(/C=C/c1ccccc1Cl)c1ccccc(=O)c1O	?	28µM	-	45µM	-	-
O=C(Nc1cccc(C2=NCCN2)c1)Nc1cccc(C2=NCCN2)c1	22.4µM	-	-	.	7.52µM	-
O=C(COC(=O)c1ccc([N+](=O)[O-])o1)NCc1ccc2c(c1)OCO2	79µM	?	-	.	-	-
CCC(=O)Nc1ccc2nc(SCCOc3ccc(C)cc3)sc2c1	-	-	.	-	-	-
CC1=NN(c2ccc(C(=O)OC(C)C)cc2)C(=O)/C1=C\C=C\c1ccco1	?	-	-	50.1µM	-	-
CCOc1ccc2nc(N3C(=O)/C(=C/c4ccccc4)NC3=S)sc2c1	?	-	-54	-	-	-
N#CCC(=O)Nc1ccc(C(=O)OCC(=O)c2ccc3c(c2)OCCO3)cc1	-	-	-74	-	-	-
O=C1NC(=O)c2c1c(-c1ccccc1)cc1[nH]c3ccc(O)cc3c21	.	.	.	.	-	.
C=CCNC(=O)/C(=C\c1ccc(Br)cc1)NC(=O)c1ccccc1OC	-	-	-	0.14µM	-	-
O=S(=O)(Nc1cccc2cccnc12)c1ccccc1Br	.	-	.	.	-	.
CCN(CC)S(=O)(=O)c1ccc(N2CCCCC2)c(NC(=O)/C=C/c2ccc(OC)c(OC)c2)c1	-	-	-	-	-	-
Cc1cc(=O)[nH]c2nnc(SCc3ccccc3F)n12	-	-	.	-	-	-
Cc1ccc(/C=C2\SC(=S)N(c3cccnc3)C2=O)cc1	-	-	-	-	-	-
SMILES	Pol eta inh	POLI inh	PI5P4K alpha inh	POLB inh	Pol kappa inh	PI4K2A inh
Cc1ccc(Cn2c(SCC(=O)N(C)C3CCS(=O)(=O)C3)nc3ccccc3c2=O)cc1 (stereo not drawn)	-	-	-	.	-	-
CN(C)c1ccc(O)c2c1C[C@@H]1C[C@H]3C(N(C)C)C(=O)C(C(N)=O)=C(O)[C@@]3(O)C(=O)C1=C2O (stereo partly drawn)	.	.	.	.	-	.
COc1cc(/C=N/NC(=S)Nc2cccc(S(=O)(=O)N(C)C)c2)cc(OC)c1O	-	-	-	-	-	-
O=C(C[n+]1ccccc1)Nc1c(Cl)cc(Cl)cc1Cl	-	-	-	8.9µM	-	-
Cc1ccc[n+](CC(=O)Nc2c(Cl)cc(Cl)cc2Cl)c1	-	-	-	-	-	-
OCC1O[C@H]([S-])[C@H](O)[C@@H](O)[C@@H]1O.[Au+] (stereo partly drawn)	.	.	.	.	5.3µM	-55

Bioassay records as filed in PubChem.
